The full list was thinned out, with hits kept by preference.
DUSP3 inh – inhibitors of human VHR1 phosphatase (DUSP3); AID 1992; recombinant VHR phosphatase, colorimetric substrate read-out; actives 0.7% (n = 50,000); P51452; inhibition, % at 20 µM; in the data active = inhibition above about 60%
Target sequence (P51452 whole entry, looked up): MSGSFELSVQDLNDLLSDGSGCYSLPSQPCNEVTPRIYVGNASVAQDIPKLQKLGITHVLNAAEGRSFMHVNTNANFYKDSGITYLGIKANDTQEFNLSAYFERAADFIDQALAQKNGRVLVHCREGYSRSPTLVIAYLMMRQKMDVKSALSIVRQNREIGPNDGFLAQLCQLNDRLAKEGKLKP
An asterisk follows results filed as active.

SMILES	DUSP3 inh
COc1ccc(CC(=O)Nc2cccc(-c3nc4ncccc4o3)c2)cc1OC	-1
Cc1c(NC(=O)COc2ccc(F)cc2)c(=O)n(-c2ccccc2)n1C	18
Oc1ccc(C2Nc3ccc4ccccc4c3C3C=CCC32)cc1 (centres undefined)	76*
COc1ccc(N2C(=O)/C(=C/c3ccc(-c4cc(C(=O)O)ccc4Cl)o3)C(=O)NC2=S)cc1	-8
Cc1cn([C@H]2C[C@@H](O)[C@@H](CO)O2)c(=O)n(C)c1=O	2
O=C(/C=C/c1ccc(-c2ccccc2[N+](=O)[O-])o1)NCc1ccccc1	2
COc1ccc(-c2nc(=S)c3c(n2CCO)CCCC3)cc1	3
CC1=C(C#N)c2nc(N)c(C#N)c(C)c2/C1=C/c1ccc(-c2ccc(C(=O)O)c(Cl)c2)o1	92*
CCOC(=O)c1ccc(N2NC(=O)/C(=C/c3ccc(Cl)c([N+](=O)[O-])c3)C2=O)cc1	-9
O=C(Nc1nc(-c2ccc(Cl)cc2)cs1)C(F)(F)F	-24
Cc1ccc(C(=O)O)cc1-n1c(C)ccc1C	23
Cc1cc(=O)oc2cc(OCC(=O)c3ccc(Cl)cc3)c(Cl)cc12	5
Cc1ccccc1OCCSc1nc2ccccc2n1CCO	-27
O=C(O)C(Cc1ccccc1)N1C(=O)/C(=C/c2ccc(F)cc2)SC1=S (centres undefined)	-39
O=C(O)C1C2C=CC(C3CC23)C1C(=O)NCc1ccccc1 (centres undefined)	-7
Cc1c(Cl)cccc1N=C1NC(=O)/C(=C/c2ccc(-c3ccccc3C(=O)O)o2)S1	86*
CCNC(=O)c1ccc(Cl)cc1Cl	0
O=C(Nc1cc(Oc2ccccc2)cc([N+](=O)[O-])c1)c1cccc(Cl)c1	8
CCOC(=O)C1=C(O)/C(=C/c2ccc(O)cc2)SC1=Nc1ccccc1	-16
COc1ccc(-c2csc(-c3nc(-c4ccc(OC)c(OC)c4)cs3)n2)cc1OC	-5
CCOc1ccc(-c2c(C)sc(N)c2C(=O)OC(C)C)cc1	14
CCOc1cc(C(=O)Nc2sc(C(=O)N(CC)CC)c(C)c2C(=O)OC(C)C)cc(OCC)c1OCC	-8
COC(=O)CN1C(=O)/C(=C\c2ccc(Br)cc2)SC1=S	33
COc1ccccc1N1CCN(C(=O)c2cccc(I)c2)CC1	1
COc1ccc(N2C(=O)C=CC2=O)cc1	32
SMILES	DUSP3 inh
COC(=O)C1=C(C)NC(=O)CC1c1ccc(Cl)c(Cl)c1 (centres undefined)	-26
CC(c1ccccc1)N1C(=O)/C(=C\c2ccc(Cl)cc2Cl)SC1=S (centres undefined)	4
COC(=O)c1ccc(NC(=S)NC(=O)c2ccn(C)n2)cc1	-60
COc1cccc(NC(=O)COc2cc(C)ccc2C(C)C)c1	-8
Cc1cc(/C=N\Nc2ccc([N+](=O)[O-])cn2)c(C)n1-c1ccc(C(=O)O)cc1	22
CCC(=O)N1c2ccc3ccccc3c2C2C=CCC2C1c1ccc(F)cc1 (centres undefined)	8
Cc1[nH]c2ccccc2c1/C=C/c1nc2ccccc2c(=O)n1-c1cccc([N+](=O)[O-])c1	78*
Cc1ccc(C=C2C(=O)NC(=S)N(c3ccccc3Cl)C2=O)o1	-5
CCOc1ccccc1NC(=O)c1c(NC(=O)c2ccccc2Cl)sc2c1CCC2	-2
COc1cccc(NC(=O)c2ccc(OC)c(Br)c2)c1	-14
Cc1ccc(N2CCN(C(=S)c3ccc(-c4cccc([N+](=O)[O-])c4)o3)CC2)cc1	91*
COc1ccc(CCNS(=O)(=O)c2ccc3ccccc3c2)cc1OC	-5
COc1nccnc1NS(=O)(=O)c1ccc(NC(=O)c2ccc(S(=O)(=O)N(C)C)cc2)cc1	-7
Cc1cc(/C=C2\C(=O)NC(=S)N(c3ccc(Br)cc3)C2=O)c(C)n1-c1cccnc1	25
COc1ccccc1NC(=O)c1c(NC(=O)c2cccc(C)c2)sc2c1CCCC2	-19
COc1cccc(/C=C2/N=C(c3ccc(NC(C)=O)cc3)OC2=O)c1	-1
CCCC(=O)C1=C(SCC)CC(C)(C)CC1=O	-24
CCOC(=O)C1=NNC2C(=O)N(c3cccc(Br)c3)C(=O)C12 (centres undefined)	-20
CCCC1=NN2C(=N)/C(=C/c3cccc(OCc4ccccc4F)c3)C(=O)N=C2S1	4
CCOc1ccc(C2Nc3ccccc3NC3=C2C(=O)CC(c2ccc(OC)cc2)C3)cc1 (centres undefined)	-5
O=C(/C=C/c1ccc(N2N=N2)cc1)/C=C/c1ccc(N2N=N2)cc1	5
N#Cc1c(/N=C/c2ccc(O)cc2)sc2c1CCCC2	6
O=C(O)CN1C(=O)/C(=C\c2cccc(Cl)c2)SC1=S	3
O=C1OC(c2ccc(Br)cc2)=C/C1=C\C=C\c1ccccc1	14
CCOC(=O)c1c(NC(=O)Oc2ccccc2)sc2c1CCC(C)C2 (centres undefined)	-7
SMILES	DUSP3 inh
COc1cccc2c1NC(c1cccc3ccccc13)C1CC=CC21 (centres undefined)	88*
CCOC(=O)/C=C(\C)Nc1cc(C)nn1-c1ccccc1	110*
O=C1NC(=O)N(c2ccccc2)C(=O)/C1=C\c1ccc(-c2ccc(F)cc2)o1	-4
O=C(NNC(=O)c1cccc(O)c1)c1ccc(Br)cc1	-12
COC(=O)c1ccc(-n2c(C)cc(/C=C3\NC(=S)NC3=O)c2C)cc1	111*
O=C1N=c2ccc(Cl)cc2=C1c1sc(=S)n(Cc2ccco2)c1O	68*
CCOC(=O)c1c(NC(=O)c2ccccc2)sc2c1CCN(Cc1ccccc1)C2	53
O=C(O)CCCCCN1C(=O)C(=O)/C(=C(/O)c2ccccc2)C1c1cccc([N+](=O)[O-])c1 (centres undefined)	-6
c1ccc(CN2CCC(N3CCN(C4CCC(c5ccccc5)CC4)CC3)CC2)cc1 (centres undefined)	1
COC(=O)c1c(-c2ccc(OC)cc2)csc1N	30
COc1cc(/C=C2\SC(=Nc3ccc(C)c(Cl)c3)NC2=O)ccc1O	68*
N#Cc1ccc(N=Cc2cccc(O)c2O)cc1	-7
Cc1ccc(C2/C(=C(/O)c3ccc(Cl)cc3)C(=O)C(=O)N2c2nccs2)cc1 (centres undefined)	0
CCOc1ccc(N2C(=O)/C(=C/c3ccc(I)o3)C(=O)NC2=S)cc1	85*
O=C1CC(c2ccccc2)CC2=C1C(c1coc3ccccc3c1=O)Nc1ccccc1N2 (centres undefined)	112*
CCOC(=O)c1c(-c2ccc(OC)c(OC)c2)csc1N	98*
Cc1c(Cl)cccc1N=C1NC(=O)/C(=C/c2cccc(O)c2)S1	2
CCC(CC)NCc1c[nH]c2ccccc12	-12
COc1ccc(OC)c(S(=O)(=O)N2CCCCC2)c1	-45
CCOC(=O)c1c(CC(C)C)csc1NC(=O)c1ccccc1Cl	0
CCOC(=O)C1=NNC(C(=O)c2ccccc2)C1c1cccc(Br)c1 (centres undefined)	37
CCOc1ccc(C(=S)N2CCOCC2)cc1	6
Cc1ccc(OCC(=O)N2CCN(c3ccc([N+](=O)[O-])cc3)CC2)cc1	0
COc1ccc(S(=O)(=O)N2CCN(C(=O)COc3ccc(Cl)cc3)CC2)cc1	4
CSc1ccc(C2NC(=O)CCC2[N+](=O)[O-])cc1 (centres undefined)	100*
SMILES	DUSP3 inh
COc1ccccc1N1CCN(/N=C(\C)c2ccncc2)CC1	4
Cc1c(NC(=O)C(Sc2ccccc2)c2ccccc2)c(=O)n(-c2ccccc2)n1C (centres undefined)	-8
CCCOC(=O)c1ccc(NC(=O)c2cccc(OCc3ccccc3)c2)cc1	-10
O=C(O)c1ccc(Oc2ccc3c(c2)C(=O)N(c2ccc([N+](=O)[O-])cc2)C3=O)cc1	5
CN(C)c1ccc(/C=C/C=C/c2cc[n+](CCCS(=O)(=O)[O-])cc2)cc1	100*
Cc1ccc(C)n1-c1ccc(OCC(=O)O)cc1	29
O=C1NC(=O)N(c2ccccc2)C(=O)/C1=C\c1ccc(-c2ccc(C(=O)O)cc2)o1	-20
CCOC(=O)c1c(-c2ccccc2)oc2ccc(OC(C)C(=O)OCC)cc12 (centres undefined)	6
